{"source": "PubChem BioAssay (NCATS)", "key": {"[1]": {"experiment": "Primary qHTS to identify inhibitors of SARS-CoV-2 cell entry (AID 1645846); further: nearly all actives have a fitted effect of over 45% in size; further: potency means the concentration at half of the fitted maximal effect", "details": "SARS-CoV-2 pseudovirus cell entry assay, luminescence; activity change, negative = inhibition: at 57.1 µM (top of the series) unless noted", "summary_of_the_method": "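Luminescence readout (Bright-Glo luciferase) 48 h after pseudoparticle addition. HEK293-ACE2 cells, 1500/well; compound pre-incubation 1 h; Normalized to spike PP and bald PP.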"}, "[2]": {"experiment": "MultiTox-Fluor Cytotoxicity Assay - LYMP1-002 - Dead Cells (AID 960; active means well fitted curve in the direction sought with a large enough effect; an effect the other way counts as inactive or inconclusive; further: potency means the concentration at half of the fitted maximal effect; nearly all actives have a fitted effect of over 60% in size)", "summary_of_the_method": "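Cells were plated, rested 5 hr, then treated with compound dilution series for 16 hr at 37 C. After adding substrate reagent and 60 min at room temperature, dead-cell protease fluorescence gave concentration-response curves fitted by the Hill equation.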"}, "[3]": {"experiment": "Cytotoxicity counterscreen for inhibitors of SARS-CoV-2 cell entry (AID 1645845); further: nearly all actives have a fitted effect of over 50% in size; further: potency means the concentration at half of the fitted maximal effect", "details": "outcome: at 57.1 µM (top of the series) unless noted", "summary_of_the_method": "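Counterscreen run in the same HEK293-ACE2 line as the pseudotyped-particle entry assay, without particles. Viability after 48 h at 37 C was read as ATP luminescence, scaled between cell-containing and cell-free wells.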"}, "[4]": {"experiment": "VSVG counterscreen qHTS to identify inhibitors of SARS-CoV-2 cell entry (AID 1645847); further: on the % scale 0 is the no-effect control and ±100 the full control effect; nearly all actives have a fitted effect of over 65% in size", "summary_of_the_method": "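HEK293-ACE2 cells (Expi293F stably expressing human ACE2) were pretreated with compound for 1 h at 37 °C, then infected with MLV-based VSV-G pseudotyped particles for 48 h. Luciferase luminescence was normalized to VSV-G PP and bald PP wells.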"}, "[5]": {"experiment": "Primary qHTS for inhibitors of nuclear receptor binding SET domain protein 2 (NSD2) in an isogenic RCH-ACV NSD2 p.E1099K mutant (9B) (AID 1645876; active means well fitted curve in the direction sought with a large enough effect; an effect the other way counts as inactive or inconclusive; further: nearly all actives have a fitted effect of over 70% in size; further: potency means the concentration at half of the fitted maximal effect)"}, "[6]": {"experiment": "Primary qHTS for inhibitors of nuclear receptor binding SET domain protein 2 (NSD2) in an RCH-ACV wild type WT cells (2C) (AID 1645877; active means well fitted curve in the direction sought with a large enough effect; an effect the other way counts as inactive or inconclusive; further: nearly all actives have a fitted effect of over 70% in size; further: potency means the concentration at half of the fitted maximal effect)"}, "[7]": {"target": "Glutathione peroxidase 1 (Homo sapiens) (UniProt P07203)", "sequence (P07203 whole entry, looked up)": "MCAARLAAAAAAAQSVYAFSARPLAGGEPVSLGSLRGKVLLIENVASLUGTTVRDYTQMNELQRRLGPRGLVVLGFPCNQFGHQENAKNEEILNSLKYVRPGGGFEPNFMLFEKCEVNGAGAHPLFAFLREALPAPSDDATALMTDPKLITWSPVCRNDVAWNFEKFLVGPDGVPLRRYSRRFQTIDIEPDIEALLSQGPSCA", "experiment": "Primary qHTS Assay for Inhibitors of Recombinant Selenoprotein Glutathione Peroxidase 1 (GPX1) (AID 1845191; active means well fitted curve in the direction sought with a large enough effect; an effect the other way counts as inactive or inconclusive; further: nearly all actives have a fitted effect of over 65% in size)", "summary_of_the_method": "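GR-coupled readout: NADPH consumption tracked by fluorescence, ex 340/em 450 nm, at t=0 and after 15 min at RT. Final mix 10 nM GPX1, 1 mM GSH, 0.5 mM CHP, 0.5 mM NADPH, 100 nM GR, 0.01% BSA, following 30 min enzyme–compound preincubation.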"}, "[8]": {"target": "Phospholipid hydroperoxide glutathione peroxidase GPX4 (Homo sapiens) (UniProt P36969)", "sequence (P36969 whole entry, looked up)": "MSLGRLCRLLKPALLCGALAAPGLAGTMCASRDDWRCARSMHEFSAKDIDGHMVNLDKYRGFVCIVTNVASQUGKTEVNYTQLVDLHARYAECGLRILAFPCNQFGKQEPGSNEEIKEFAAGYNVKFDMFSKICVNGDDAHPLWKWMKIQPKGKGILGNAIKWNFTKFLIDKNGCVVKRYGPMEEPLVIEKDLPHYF", "experiment": "Primary qHTS Assay for Inhibitors of Recombinant Selenoprotein Glutathione Peroxidase 4 (GPX4) (AID 1845192; active means well fitted curve in the direction sought with a large enough effect; an effect the other way counts as inactive or inconclusive; further: nearly all actives have a fitted effect of over 65% in size)", "summary_of_the_method": "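Steps: GPX4 plus compound, 30 min RT; add GR/GSH/NADPH master mix; start with cumene hydroperoxide; read 340/450 nm fluorescence at 0 and 15 min. Finals were 200 nM GPX4, 1 mM GSH, 0.5 mM CHP, 0.5 mM NADPH, 100 nM GR.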"}, "[9]": {"experiment": "qHTS drug screen for cell cycle checkpoint inhibitors in PARPi-resistant BRCA-mutant ovarian cancer cell lines. (AID 1963452)", "details": "PEO1/OlaR viability, CellTiter-Glo luminescence, 96 h, stronger effect = lower value", "summary_of_the_method": "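PEO1, PEO4 and PEO1/OlaR ovarian cancer cells, 600 per well, exposed 96 h at 37C to a dilution series. Viability read by CellTiter-Glo luminescence, normalized to DMSO and empty wells; activity summarized as Z-AUC.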"}, "[10]": {"experiment": "qHTS profiling of the MIPE4 collection as inhibitors of Plasmodium falciparum (3D7) proliferation (AID 743344; call rule not given here)", "details": "P. falciparum 3D7 in erythrocytes, SYBR Green DNA fluorescence, 72 h; at 28.5 µM (top of the series)", "summary_of_the_method": "(§1)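 Parasite DNA was quantified by SYBR Green I fluorescence (ex 485, em 535 nm) after overnight lysis in saponin/Triton buffer at room temperature. Cultures at 0.3% parasitemia and 2.5% hematocrit were first exposed to compound for 72 h at 37 C; signals were normalised to artemisinin (0.29 uM) and vehicle wells.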"}, "[11]": {"experiment": "qHTS profiling of the MIPE4 collection as inhibitors of Plasmodium falciparum (DD2) proliferation (AID 743345; call rule not given here)", "details": "P. falciparum Dd2 in erythrocytes, SYBR Green DNA, 72 h; at 28.5 µM (top of the series)", "summary_of_the_method": "as §1"}, "[12]": {"experiment": "qHTS profiling of the MIPE4 collection as inhibitors of Plasmodium falciparum (DD2) proliferation (Rep 2) (AID 743346; call rule not given here)", "details": "P. falciparum Dd2 in erythrocytes, SYBR Green DNA, 72 h; at 28.5 µM (top of the series)", "summary_of_the_method": "as §1"}, "[13]": {"experiment": "qHTS profiling of the MIPE4 collection as inhibitors of Plasmodium falciparum (HB3) proliferation (AID 743347; call rule not given here)", "details": "P. falciparum HB3 in erythrocytes, SYBR Green DNA, 72 h; at 28.5 µM (top of the series)", "summary_of_the_method": "as §1"}}, "note": "Inconclusive results are not listed. The source made the active and inactive calls. Unless noted, the call rests on the fitted dose curve.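 Wherever growth, % of control is given: plate controls were DMSO vehicle wells for no effect and artemisinin wells for full effect.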", "data": [{"smiles": "COc1cc([C@@H]2c3cc4c(cc3[C@@H](O[C@@H]3O[C@@H]5CO[C@@H](c6cccs6)O[C@H]5[C@H](O)[C@H]3O)[C@H]3COC(=O)[C@H]23)OCO4)cc(OC)c1O", "values": [{"measurement": "activity change, negative = inhibition", "setting": "[1]", "result": -96.2, "unit": "%"}]}, {"smiles": "COc1cc(/C=C/C(=O)CC(=O)/C=C/c2ccc(O)c(OC)c2)ccc1O", "values": [{"measurement": "Potency", "setting": "[2]", "result": "31.6 µM (active)"}, {"measurement": "Potency", "setting": "[3]", "result": "31.6 µM (active)"}]}, {"smiles": "COC1CC(C(=O)c2ccc3c(N)ncc(-c4ccc(-c5cnn(C)c5)cc4)c3n2)C1", "note": "(configuration not stated)", "values": [{"measurement": "Potency", "setting": "[3]", "result": "inactive"}, {"measurement": "Potency", "setting": "[4]", "result": "inactive"}]}, {"smiles": "CNC(=O)c1c(-c2ccc(F)cc2)oc2cc(N(CCO)S(C)(=O)=O)c(C3CC3)cc12", "values": [{"measurement": "activity change, negative = inhibition", "setting": "[1]", "result": -3.84, "unit": "%"}]}, {"smiles": "CCn1c(=O)c(-c2ccc(-c3cncc(C)n3)cc2Cl)cc2cnc(NCCC3CCN(C)CC3)nc21", "values": [{"measurement": "Potency", "setting": "[1]", "result": "3.16 µM (active)"}]}, {"smiles": "CC1(C)CC(O)CC(C)(C)N1O", "values": [{"measurement": "Potency", "setting": "[3]", "result": "inactive"}, {"measurement": "Potency", "setting": "[5]", "result": "inactive"}, {"measurement": "Potency", "setting": "[6]", "result": "inactive"}, {"measurement": "Potency", "setting": "[7]", "result": "inactive"}, {"measurement": "Potency", "setting": "[8]", "result": "inactive"}, {"measurement": "Z-AUC", "setting": "[9]", "result": "0.107 (inactive)"}, {"measurement": "Z-AUC", "setting": "[9]; measured here: PEO1 parental Z-AUC", "result": 0.652}, {"measurement": "Z-AUC", "setting": "[9]; measured here: PEO4 Z-AUC", "result": 0.604}]}, {"smiles": "CC(C)(C)c1[nH]cnc1/C=c1\\[nH]c(=O)/c(=C/c2ccccc2)[nH]c1=O", "values": [{"measurement": "activity change, negative = inhibition", "setting": "[1]", "result": -98.3, "unit": "%"}]}, {"smiles": "CC[C@H](C)[C@@H]([C@@H](CC(=O)N1CCC[C@H]1[C@H](OC)[C@@H](C)C(=O)N[C@@H](Cc1ccccc1)c1nccs1)OC)N(C)C(=O)[C@@H](NC(=O)[C@H](C(C)C)N(C)C)C(C)C", "values": [{"measurement": "activity change, negative = inhibition", "setting": "[1]", "result": -79.3, "unit": "%"}]}, {"smiles": "CN1CCN(c2ncc(-c3cc(Cl)cc(Cl)c3Cl)c(N)n2)CC1", "values": [{"measurement": "parasite growth, % of DMSO control", "setting": "[10]", "result": 53.8, "unit": "%"}, {"measurement": "parasite growth remaining, % of DMSO control (lower = more inhibition)", "setting": "[11]", "result": 75.6, "unit": "%"}, {"measurement": "parasite growth, % of control (lower = inhibition)", "setting": "[12]", "result": 39.8, "unit": "%"}, {"measurement": "growth, % of control", "setting": "[13]", "result": 81.9, "unit": "%"}, {"measurement": "Potency", "setting": "[3]", "result": "inactive"}]}, {"smiles": "CNC(=O)Cn1cc(-c2ccc3c(c2)C(F)CC32NC(=O)N(CC(=O)N(Cc3ccc(F)cc3)C(C)C(F)(F)F)C2=O)cn1", "note": "(configuration not stated)", "values": [{"measurement": "activity change, negative = inhibition", "setting": "[1]", "result": -52.5, "unit": "%"}]}, {"smiles": "CCCCN(CCCC)C(=O)CN1C[C@H](c2ccc3c(c2)OCO3)[C@@H](C(=O)O)[C@@H]1c1ccc(OC)cc1", "values": [{"measurement": "activity change, negative = inhibition", "setting": "[1]", "result": -74.4, "unit": "%"}]}, {"smiles": "N#Cc1cc2cc(CN3CCC(Nc4ncnc5sc(CC(F)(F)F)cc45)CC3)c(O)cc2n1Cc1cn[nH]c1", "values": [{"measurement": "Potency", "setting": "[1]", "result": "17.8 µM (active)"}]}, {"smiles": "CCN(CC)CCNC(=O)c1c(C)[nH]c(/C=C2/C(=O)Nc3ccc(-c4csc(-c5ccccc5)n4)cc32)c1C", "values": [{"measurement": "Potency", "setting": "[1]", "result": "22.4 µM (active)"}]}, {"smiles": "Cc1ccc(NC(=O)c2ccc(CN3CC[C@H](N(C)C)C3)c(C(F)(F)F)c2)cc1Nc1nccc(-c2cncnc2)n1", "values": [{"measurement": "activity change, negative = inhibition", "setting": "[1]", "result": "-12% [at 27.1 µM]"}]}, {"smiles": "Cc1sc2c(c1C)C(c1ccc(Cl)cc1)=NC(CC(N)=O)c1nnc(C)n1-2", "note": "(configuration not stated)", "values": [{"measurement": "Potency", "setting": "[3]", "result": "inactive"}, {"measurement": "Potency", "setting": "[5]", "result": "0.105 µM (active)"}, {"measurement": "Potency", "setting": "[6]", "result": "0.132 µM (active)"}]}, {"smiles": "O=C(NO)c1cnc(NC2(c3cccc(F)c3)CCCCC2)nc1", "values": [{"measurement": "Potency", "setting": "[1]", "result": "28.2 µM (active)"}]}, {"smiles": "O=C(NOCC(O)CO)c1ccc(F)c(F)c1Nc1ccc(I)cc1F", "note": "(configuration not stated)", "values": [{"measurement": "activity change, negative = inhibition", "setting": "[1]", "result": -21.5, "unit": "%"}]}]}
